Data taken from PubChem BioAssay AID878 (University of Pittsburgh Molecular Library Screening Center, 2007).
The campaign covered roughly 200,000 compounds. About 65 (0.03%) were called active.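 The calls were made as follows: active = activation of at least 50% relative to the plate's high and low controls in the primary single-dose screen; inactive = activation below 50%.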 Only a selection was taken, and actives are over-represented in it overall.

Test: compounds producing H2O2 with reducing agent – biochemical, NIH compound library profiling, artefact control for MLSCN library redox annotation, primary screen (AID 878);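 also: compound incubated with DTT at 0.8 mM final as the reducing agent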
Conditions: DTT-dependent redox cycling H2O2, phenol red/HRP absorbance; at 10 µM; active compounds read high; 100% = 100 µM peroxide control, 0% = buffer

activation, inactive:
Cc1ccc(-n2c(C)cc(/C=N\NC(=O)CC(=O)NC(C)C)c2C)cc1 0.08%
CCN(CC(=O)NCc1cccs1)S(=O)(=O)c1ccc(NC(C)=O)cc1 -2.2%
Cc1cc(CNCc2c(C(=O)N(C)Cc3ccccc3)nc3ccccn23)nn1C -1.78%
CCOC(=O)c1c(C)[nH]c(=S)c(C#N)c1-c1ccccc1 -0.47%
COCCn1c(C)cc(C(=O)COC(=O)/C=C/c2cccc(OC)c2)c1C 0.06%
CCN1CCN(CC(=O)c2cc(OC)c(OC)c(OC)c2)CC1 -2.87%
CSc1ccc(/C=N\NC(=O)CC(=O)NC(C)C)cc1 -0.35%
Oc1ccc(/C=N/Nc2ccc(C(F)(F)F)cn2)cc1O -2.05%
O=C(NCCCn1ccnc1)C(=O)c1cn(CC(=O)N2CCCCCC2)c2ccccc12 -0.37%
O=C(N/N=C/c1ccco1)c1ccc(C(=O)N/N=C/c2ccco2)o1 -0.77%
CCc1cccc(C)c1NC(=O)COC(=O)Cc1ccsc1 -0.34%
CO/N=C/CC(=O)c1ccc(OC)cc1 -0.35%
CCC1CCCCN1C(=O)CSc1nc(C)cc(C)n1 (configuration not stated) -1.65%
CCOc1cc(NC(=S)NCCCOC)c(OCC)cc1NC(=O)c1ccco1 -0.65%
CCCCNC(=O)CCn1c(=O)c2ccccc2n(Cc2cc(C)ccc2C)c1=O 0.21%
CC(C)Cn1c(N)c(C(=O)COC(=O)CN2C(=O)C3CC=CCC3C2=O)c(=O)n(C)c1=O (configuration not stated) -0.26%
O=C(COC(=O)c1ccc(F)cc1)Nc1nc2ccc([N+](=O)[O-])cc2s1 -0.91%
CCCCN=C1C([N+](=O)[O-])=CC=C2C1=NC1(CCCCC1)N2O 0.33%
COC(=O)C1=C(C(=O)OC)C(c2cc([N+](=O)[O-])ccc2O)c2sc(=O)[nH]c2S1 (configuration not stated) 0.35%
CCCCN1C(=O)/C(=C/C=C2/C=Cc3ccccc3N2CC)SC1=S 1.26%
CCn1c(=O)c(=O)n(CC)c2cc(S(=O)(=O)N3CCc4ccccc43)ccc21 -1.27%
CCn1ccnc1CN1CCCC(C(=O)c2ccc3c4c(cccc24)CC3)C1 (configuration not stated) -1.32%
COCCNC(=O)c1ccc(N2CCC3(CC2)OCCO3)c([N+](=O)[O-])c1 0.43%
COC(=O)c1c(NC(=O)CN2CCN(S(=O)(=O)c3ccccc3[N+](=O)[O-])CC2)sc2c1CCC(C)C2 (configuration not stated) 0.62%
O=C(Nc1cccc(C(F)(F)F)c1)c1ccc(N2CCNCC2)c([N+](=O)[O-])c1 2.54%
O=C(Nc1ccccc1)c1cc2ccccc2[nH]1 -0.39%
CN(C)/C=C(/C(=O)c1ccc(F)cc1)S(=O)(=O)c1ccc(F)cc1 -0.68%
Cc1cc(C)cc(NC(=O)N2CCCCCCC2)c1 -0.28%
Cc1cc(NC(=O)CSc2nc3c(cc2C#N)CCCCC3)no1 -0.92%
CCCCC(O)(CCCC)C(=O)NN(C(=O)CCl)c1ccccc1 0.06%
CCOC(=O)C1(O)CC(C)=NN1C(=O)c1cccc(Br)c1 (configuration not stated) -0.77%
CCOC(=O)NC(=O)C(=CNc1cccc(OC)c1)C(=O)NC(=O)OCC -0.29%
COc1ccc(C2=NN(c3ccccc3)C(c3cccs3)C2)cc1 (configuration not stated) 0.96%
COc1ccc(CC(=O)N2N=C(C)CC2(O)C(F)(F)F)cc1 (configuration not stated) -0.18%
O=C(c1cccs1)n1nc(NCc2ccccc2)nc1NCc1ccccc1 -0.21%
COC(=O)/C=C\C(=O)Nc1cccc([N+](=O)[O-])c1 0.27%
CCC(=O)N(Cc1cc2ccccc2[nH]c1=O)c1ccc(OC)cc1 -0.34%
COn1c(-c2ccc(Cl)cc2Cl)nc2ncccc21 0.53%
COc1cc(/C=C/C(=O)OCC(=O)NC(=O)NCc2ccccc2)ccc1OCC#N -0.39%
COc1ccc(S(=O)(=O)N/N=C\c2ccc(OC)c(COc3ccc(C)cc3[N+](=O)[O-])c2)cc1 0.79%
FC(F)(F)c1cccc(Cc2noc(CN3CCC(N4CCCCC4)CC3)n2)c1 0.44%
COc1ccc(NC(=O)c2cc3nc(-c4ccccc4)cc(C)n3n2)cc1OC -0.08%
Cc1ccc(S(=O)(=O)/N=C(/Nc2ccc3[nH]c(=O)[nH]c3c2)c2ccccc2)cc1 -0.98%
CC(C)(C)C(=O)N(Cc1ccccc1)c1ccccn1 -0.82%
Cc1cc(C)cc(N(CC(=O)N2CC=C(c3ccccc3)CC2)S(=O)(=O)c2c(C)noc2C)c1 -1.64%
O=C(CN1CCCCCC1)Nc1ccc(Br)cc1Br 0.33%
O=S(=O)(c1ccc(F)cc1)N1CCN(C(=S)NCc2ccco2)CC1 -0.47%
CCOC(=O)Nc1ccc(S(=O)(=O)N(C)C(C)C)cc1 0.17%
COc1cc(CC(=O)N/N=C/c2ccccc2)c([N+](=O)[O-])cc1OC -0.77%
CN(C)CCCO/N=C(\c1ccccc1)c1ccncc1 0.18%
COc1ccc(CS(=O)/C(Cl)=C(/Cl)C(=O)Nc2ccc(OC)nc2)cc1 (configuration not stated) 0.27%
Cc1ccc(NC(=O)c2oc(=O)c3ccccc3c2-c2ccccc2)c(C)c1 -0.2%
O=C(NC1CCCCCC1)c1cccnc1Sc1ccc(Cl)cc1 -0.04%
CCOC(=O)C1=C(CN2CCCCCC2)NC(=O)NC1c1cccc([N+](=O)[O-])c1 (configuration not stated) -10.2%
CCN(CC)C(=O)c1sc2nc(-c3ccccc3)ccc2c1N 0.13%
CCc1cccc(OC2OC(CO)C(O)C(O)C2NC(C)=O)c1 (configuration not stated) -0.96%
CC(C)NC(=O)c1ccccc1S(=O)c1ccccc1C#N (configuration not stated) 0.13%
CNc1ccc(SC#N)cc1 -1.28%
Cc1ccc(OCC(=O)Nc2cccc3c2CCCC3)cc1C 1.68%
Cc1ccccc1NC(=O)c1ccc(COc2ccc3c(C)cc(=O)oc3c2)cc1 0.57%
Cc1ccc(C(=O)NC(C)c2ccccc2)cc1Br (configuration not stated) -0.27%
CNC(=O)C(=O)N/N=C/c1ccccn1 0.83%
O=C(C1=C[C@H](C2CC2)C[C@H](OCc2ccc(CO)cc2)O1)N1CCN(Cc2ccccc2)CC1 0.58%
CN(C)c1ccc(-n2cccc2/C=N/n2cnnc2)cc1 -0.65%
Cc1noc(C)c1COc1ccc2ccc(=O)oc2c1 -0.19%
CCCOc1ccc(NC(=O)CC2C(=O)N(C)C(=S)N2Cc2ccc3c(c2)OCO3)cc1 (configuration not stated) -0.41%
O=C(/C=C/c1cccc([N+](=O)[O-])c1)NCCSCc1ccco1 -0.1%
O=C(/C=C/Sc1ncn[nH]1)c1ccc(Cl)cc1 1.23%
CC(Nc1ccccc1)c1cccnc1 (configuration not stated) -1.74%
C=CCn1c2ccccc2c2nnc(SCc3[nH]c(=O)[nH]c3C(=O)CCCCC(=O)OCC)nc21 0.68%
CCOC(=O)c1c(N)nn(C(=O)c2ccccc2)c1-c1ccccc1 -2.05%
CC1Cc2ccccc2N1S(=O)(=O)c1c(N)n(C)c(=O)n(C)c1=O (configuration not stated) -1.16%
CN(c1ccc2nc3ccccc3c(=O)n2n1)C1CCCCC1 -0.26%
C=CCn1c(COc2ccc(F)cc2)nnc1SCC(=O)Nc1cccc(S(N)(=O)=O)c1 -0.73%
Cc1ccccc1-n1nnnc1SCCCC(=O)c1ccc(F)cc1 0.87%
COC(=O)/C(C#N)=C/c1occc1C -0.05%
Cc1cc(NC(=O)CN2C(=O)NC(CCc3ccccc3)C2=O)no1 (configuration not stated) -0.88%
CCOCCCNC(=O)C(=O)NCCCOCC -0.48%
COC(=O)NNC1=CC(=O)CC(C)(C)C1 0.51%
C/[N+]([O-])=C\c1ccc([N+](=O)[O-])o1 0.48%
CCc1ccc(CN(C)C(=O)CCc2nnc(-c3ccc(-c4ccccc4)cc3)o2)nc1 -1.14%
O=C(C1CC1)N1N=C2CCCCC2C1(O)C(F)(F)F (configuration not stated) -0.33%
COc1ccccc1C(=O)Nc1ccc(OCc2nnc3c4ccccc4c(C)nn23)cc1 -0.13%
COc1ccc(C(=O)Nc2sc(C)c(C)c2CN2CCOCC2)cc1 -0.23%
CCOC(=O)C1(Cc2ccccc2C(F)(F)F)CCN(C(=O)c2cc(C)n(C)n2)CC1 -0.12%
O=C(N/N=C1\CCSC1)c1cc(Cl)ccc1O -0.43%
CCOc1ccc(N(CC(=O)NC2CCCCCC2)S(=O)(=O)c2c(C)[nH]c(=O)[nH]c2=O)cc1 -0.79%
Cc1cc(C)c(C#N)c(SCC(=O)Nc2ccccc2)n1 0.39%
CCC(NC(=O)c1ccccc1NC(=O)c1ccccc1)C(=O)NNC(=O)CSc1nc2ccccc2o1 (configuration not stated) -0.15%
Cc1ccc(CC(=O)Nc2ccc(OC(F)F)c(Cl)c2)cc1C 0.61%
CCc1nnc(NC(=O)C2CC(=O)N(c3ccc4c(c3)OCCO4)C2)s1 (configuration not stated) 0.21%
Cc1nc(NC(=O)C2CCCCC2)sc1C 1.88%
